The values that follow come from paper PMC7862700, “An all-to-all approach to the identification of sequence-specific readers for epigenetic DNA modifications on cytosine”.

Common to all, as to experiment: DAPPL (digital affinity profiling via proximity ligation, sequencing); 10 mM Tris-HCl pH 7.5, 50 mM NaCl, 1 mM DTT, 4% glycerol, room temperature, 30 min; GST-TFs on glutathione beads, 16-mer random dsDNA library, 0.1% formaldehyde crosslink after washing; high values mean tight binding
The target in one test is T1, FEV (Homo sapiens, UniProt Q99581 1-238).
T1 sequence: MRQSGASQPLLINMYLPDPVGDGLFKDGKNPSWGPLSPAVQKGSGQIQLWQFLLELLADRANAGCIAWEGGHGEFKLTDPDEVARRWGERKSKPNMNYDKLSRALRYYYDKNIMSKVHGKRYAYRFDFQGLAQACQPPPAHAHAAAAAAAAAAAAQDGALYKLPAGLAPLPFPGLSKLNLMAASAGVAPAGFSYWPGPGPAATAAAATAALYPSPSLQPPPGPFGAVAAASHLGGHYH
As to conditions: protein: recombinant; tags: N-terminal GST; dsDNA, one strand shown. In outline:
(§1)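 Binding signal is each hexamer's read frequency for a factor divided by its frequency in the tag-only sample. The factors were GST-fused human transcription factors from yeast, captured on glutathione beads, DNA-barcoded and pooled with that sample. Pools were incubated with 200 nmole of a random double-stranded 16-mer DNA library in Tris/NaCl/DTT/glycerol buffer at room temperature for 30 min, then washed, crosslinked with 0.1% formaldehyde, proximity-ligated with BsaI/T4 ligase (1 h, 37 °C), PCR-amplified and sequenced on an Illumina NextSeq500.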

Another test has as its target ETV5 (Homo sapiens, UniProt P41161 1-510). As to conditions: protein: recombinant; tags: N-terminal GST; dsDNA, one strand shown. The method, boiled down: as §1
Another test addresses HSF1 (Homo sapiens, UniProt Q00613 1-529). As to conditions: protein: recombinant; tags: N-terminal GST; chain copies: 3; dsDNA, one strand shown. The method, boiled down:
as §1

In a further test the target is T2, SPIC (Homo sapiens, UniProt Q8N5J4 1-248).
T2 sequence: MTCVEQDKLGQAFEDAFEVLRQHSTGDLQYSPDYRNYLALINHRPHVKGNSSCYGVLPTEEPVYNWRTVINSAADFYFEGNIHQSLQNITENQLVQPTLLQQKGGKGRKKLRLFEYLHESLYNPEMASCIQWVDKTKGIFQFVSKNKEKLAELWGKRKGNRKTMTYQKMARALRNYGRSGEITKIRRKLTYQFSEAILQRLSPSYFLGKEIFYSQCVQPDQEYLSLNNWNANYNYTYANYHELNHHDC
As to conditions: protein: recombinant; tags: N-terminal GST; dsDNA, one strand shown. In outline: as §1

Another test deals with ELF4 (Homo sapiens, UniProt Q99607 1-663). As to conditions: protein: recombinant; tags: N-terminal GST; dsDNA, one strand shown. In outline:
as §1

In the next test the target is T3, ELK4 (Homo sapiens, UniProt P28324-2 1-405).
T3 sequence: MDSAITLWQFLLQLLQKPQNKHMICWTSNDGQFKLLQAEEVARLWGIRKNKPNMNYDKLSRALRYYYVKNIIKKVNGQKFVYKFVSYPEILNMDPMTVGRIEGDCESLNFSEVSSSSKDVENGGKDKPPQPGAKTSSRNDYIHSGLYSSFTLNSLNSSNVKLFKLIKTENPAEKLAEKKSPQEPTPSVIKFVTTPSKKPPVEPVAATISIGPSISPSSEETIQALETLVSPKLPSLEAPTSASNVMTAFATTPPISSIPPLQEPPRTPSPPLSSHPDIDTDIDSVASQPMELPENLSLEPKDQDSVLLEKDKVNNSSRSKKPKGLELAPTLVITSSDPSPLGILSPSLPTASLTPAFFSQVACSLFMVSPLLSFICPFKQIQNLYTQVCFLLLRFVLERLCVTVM
As to conditions: protein: recombinant; tags: N-terminal GST; dsDNA, one strand shown. The method, boiled down:
as §1

In the next test the target is T4, ETV2 (Homo sapiens, UniProt O00321 1-342).
T4 sequence: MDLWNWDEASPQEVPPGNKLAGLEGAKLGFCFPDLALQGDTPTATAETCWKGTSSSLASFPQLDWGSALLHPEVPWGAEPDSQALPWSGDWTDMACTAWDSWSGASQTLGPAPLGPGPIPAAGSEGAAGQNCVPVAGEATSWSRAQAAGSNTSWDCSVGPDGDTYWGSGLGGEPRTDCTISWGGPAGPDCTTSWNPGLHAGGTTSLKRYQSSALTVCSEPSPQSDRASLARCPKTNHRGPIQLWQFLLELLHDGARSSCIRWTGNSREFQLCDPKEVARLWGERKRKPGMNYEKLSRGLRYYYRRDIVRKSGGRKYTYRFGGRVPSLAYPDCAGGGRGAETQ
As to conditions: protein: recombinant; tags: N-terminal GST; dsDNA, one strand shown. The method, boiled down:
as §1

The target in another test is T5, ELF3 (Homo sapiens, UniProt P78545 1-371).
T5 sequence: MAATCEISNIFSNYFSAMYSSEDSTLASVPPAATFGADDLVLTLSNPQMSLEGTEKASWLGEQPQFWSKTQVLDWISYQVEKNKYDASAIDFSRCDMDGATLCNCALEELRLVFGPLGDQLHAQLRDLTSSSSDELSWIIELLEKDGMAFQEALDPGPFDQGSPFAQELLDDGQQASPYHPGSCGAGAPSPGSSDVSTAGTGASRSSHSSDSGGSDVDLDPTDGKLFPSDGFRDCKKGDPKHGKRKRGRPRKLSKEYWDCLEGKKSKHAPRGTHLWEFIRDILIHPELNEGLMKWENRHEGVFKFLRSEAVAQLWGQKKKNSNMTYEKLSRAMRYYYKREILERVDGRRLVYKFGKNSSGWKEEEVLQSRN
As to conditions: protein: recombinant; tags: N-terminal GST; dsDNA, one strand shown. The method, boiled down: as §1

The target of a further test is CRX (Homo sapiens, UniProt O43186 1-299). As to conditions: protein: recombinant; tags: N-terminal GST; dsDNA, one strand shown. In outline:
as §1

The target of another test is ETV1 (Homo sapiens, UniProt P50549 1-477). As to conditions: protein: recombinant; tags: N-terminal GST; dsDNA, one strand shown. In outline:
as §1

The next test has as its target T6, ERF (Homo sapiens, UniProt P50548 1-548).
T6 sequence: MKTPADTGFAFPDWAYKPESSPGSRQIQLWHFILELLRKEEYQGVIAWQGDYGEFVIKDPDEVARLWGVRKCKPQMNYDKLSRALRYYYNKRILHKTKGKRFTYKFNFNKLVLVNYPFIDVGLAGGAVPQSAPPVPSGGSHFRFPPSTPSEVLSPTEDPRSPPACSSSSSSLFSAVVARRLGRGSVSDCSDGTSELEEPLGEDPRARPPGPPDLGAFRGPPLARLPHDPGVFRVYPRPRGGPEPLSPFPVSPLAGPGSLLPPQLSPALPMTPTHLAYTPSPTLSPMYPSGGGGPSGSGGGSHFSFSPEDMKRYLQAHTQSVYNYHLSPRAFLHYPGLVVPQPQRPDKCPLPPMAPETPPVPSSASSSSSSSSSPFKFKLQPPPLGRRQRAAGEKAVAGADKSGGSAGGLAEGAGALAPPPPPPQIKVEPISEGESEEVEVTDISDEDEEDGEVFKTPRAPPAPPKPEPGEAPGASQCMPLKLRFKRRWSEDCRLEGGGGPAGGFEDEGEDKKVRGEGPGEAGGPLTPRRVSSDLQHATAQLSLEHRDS
As to conditions: protein: recombinant; tags: N-terminal GST; dsDNA, one strand shown. In outline:
as §1

A further test has as its target T7, ETV3L (Homo sapiens, UniProt Q6ZN32 1-361).
T7 sequence: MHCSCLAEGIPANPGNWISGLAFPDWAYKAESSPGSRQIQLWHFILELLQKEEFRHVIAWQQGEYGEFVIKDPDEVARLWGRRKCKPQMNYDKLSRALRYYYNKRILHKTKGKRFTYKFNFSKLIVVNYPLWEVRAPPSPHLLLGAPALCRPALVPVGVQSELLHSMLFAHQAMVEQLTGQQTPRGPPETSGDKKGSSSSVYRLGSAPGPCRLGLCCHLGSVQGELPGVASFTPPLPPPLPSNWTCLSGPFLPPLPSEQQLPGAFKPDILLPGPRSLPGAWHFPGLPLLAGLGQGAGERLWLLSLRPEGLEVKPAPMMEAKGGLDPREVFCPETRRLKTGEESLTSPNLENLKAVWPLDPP
As to conditions: protein: recombinant; tags: N-terminal GST; dsDNA, one strand shown. The method, boiled down: as §1

For another test, the target named is T8, ETS2 (Homo sapiens, UniProt P15036 1-469).
T8 sequence: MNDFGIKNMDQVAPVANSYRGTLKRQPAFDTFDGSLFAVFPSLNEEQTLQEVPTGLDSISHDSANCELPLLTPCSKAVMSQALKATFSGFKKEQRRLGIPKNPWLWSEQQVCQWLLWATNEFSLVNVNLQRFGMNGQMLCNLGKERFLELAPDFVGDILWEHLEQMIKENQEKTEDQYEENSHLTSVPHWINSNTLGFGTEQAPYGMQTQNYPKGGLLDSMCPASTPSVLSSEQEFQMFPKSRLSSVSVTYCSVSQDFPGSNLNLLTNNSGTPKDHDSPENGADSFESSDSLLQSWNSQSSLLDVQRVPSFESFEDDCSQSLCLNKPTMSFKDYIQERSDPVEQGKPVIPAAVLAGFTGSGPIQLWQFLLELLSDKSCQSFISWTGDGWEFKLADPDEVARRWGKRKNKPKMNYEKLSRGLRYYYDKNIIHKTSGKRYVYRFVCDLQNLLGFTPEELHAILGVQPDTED
As to conditions: protein: recombinant; tags: N-terminal GST; dsDNA, one strand shown. In outline:
as §1

Another test has as its target T9, SPDEF (Homo sapiens, UniProt O95238 1-335).
T9 sequence: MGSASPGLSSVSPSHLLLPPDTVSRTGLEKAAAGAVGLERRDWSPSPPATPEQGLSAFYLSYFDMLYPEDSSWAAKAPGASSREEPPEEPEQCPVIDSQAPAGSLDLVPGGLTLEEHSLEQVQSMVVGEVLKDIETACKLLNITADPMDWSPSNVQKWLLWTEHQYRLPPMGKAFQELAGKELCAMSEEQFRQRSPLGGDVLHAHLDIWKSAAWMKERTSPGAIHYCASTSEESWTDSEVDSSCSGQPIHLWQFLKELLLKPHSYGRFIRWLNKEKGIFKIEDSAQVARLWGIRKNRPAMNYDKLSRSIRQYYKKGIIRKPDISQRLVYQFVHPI
As to conditions: protein: recombinant; tags: N-terminal GST; dsDNA, one strand shown. In outline: as §1

The target in the next test is T10, ETV7 (Homo sapiens, UniProt Q9Y603 1-341).
T10 sequence: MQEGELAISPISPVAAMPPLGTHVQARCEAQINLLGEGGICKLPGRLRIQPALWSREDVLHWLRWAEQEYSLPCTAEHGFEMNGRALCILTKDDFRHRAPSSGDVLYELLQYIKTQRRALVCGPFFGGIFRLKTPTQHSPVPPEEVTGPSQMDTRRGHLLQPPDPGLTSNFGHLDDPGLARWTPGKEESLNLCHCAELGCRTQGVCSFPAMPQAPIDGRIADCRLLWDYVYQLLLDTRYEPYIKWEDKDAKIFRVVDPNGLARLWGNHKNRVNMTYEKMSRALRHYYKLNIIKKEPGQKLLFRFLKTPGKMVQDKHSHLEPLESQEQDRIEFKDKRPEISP
As to conditions: protein: recombinant; tags: N-terminal GST; dsDNA, one strand shown. In outline: as §1

In another test the target is T11, ELF5 (Homo sapiens, UniProt Q9UKW6-2 1-255).
T11 sequence: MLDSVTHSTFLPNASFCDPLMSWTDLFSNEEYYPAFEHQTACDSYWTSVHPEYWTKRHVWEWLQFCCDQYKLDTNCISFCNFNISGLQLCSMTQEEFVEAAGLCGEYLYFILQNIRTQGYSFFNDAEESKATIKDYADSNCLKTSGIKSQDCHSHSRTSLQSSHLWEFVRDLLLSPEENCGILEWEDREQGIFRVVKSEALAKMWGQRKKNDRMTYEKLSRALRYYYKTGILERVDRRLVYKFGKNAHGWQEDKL
As to conditions: protein: recombinant; tags: N-terminal GST; dsDNA, one strand shown. In outline:
as §1

For another test, the target named is T12, ETV3 (Homo sapiens, UniProt P41162-2 1-143).
T12 sequence: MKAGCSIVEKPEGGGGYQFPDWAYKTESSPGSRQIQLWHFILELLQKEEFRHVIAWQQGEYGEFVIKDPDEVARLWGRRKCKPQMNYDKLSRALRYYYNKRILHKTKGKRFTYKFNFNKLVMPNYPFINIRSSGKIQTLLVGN
As to conditions: protein: recombinant; tags: N-terminal GST; dsDNA, one strand shown. In outline: as §1

The target in another test is ETV6 (Homo sapiens, UniProt P41212 1-452). As to conditions: protein: recombinant; tags: N-terminal GST; dsDNA, one strand shown. In outline: as §1
Sequence of ETV6 (P41212 whole entry): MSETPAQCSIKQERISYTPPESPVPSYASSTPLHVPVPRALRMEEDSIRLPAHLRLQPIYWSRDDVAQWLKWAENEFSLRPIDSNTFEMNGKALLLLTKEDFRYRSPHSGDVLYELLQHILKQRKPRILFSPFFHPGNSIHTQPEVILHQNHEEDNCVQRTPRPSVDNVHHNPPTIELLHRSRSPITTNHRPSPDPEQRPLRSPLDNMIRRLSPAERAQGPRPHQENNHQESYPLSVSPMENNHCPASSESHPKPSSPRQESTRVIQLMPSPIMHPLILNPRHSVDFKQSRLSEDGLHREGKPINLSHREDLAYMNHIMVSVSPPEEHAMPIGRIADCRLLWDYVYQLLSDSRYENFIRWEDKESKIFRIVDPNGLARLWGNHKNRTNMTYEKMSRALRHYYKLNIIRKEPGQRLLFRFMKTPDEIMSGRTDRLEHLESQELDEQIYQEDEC

Sequence of ELF4 (Q99607 whole entry): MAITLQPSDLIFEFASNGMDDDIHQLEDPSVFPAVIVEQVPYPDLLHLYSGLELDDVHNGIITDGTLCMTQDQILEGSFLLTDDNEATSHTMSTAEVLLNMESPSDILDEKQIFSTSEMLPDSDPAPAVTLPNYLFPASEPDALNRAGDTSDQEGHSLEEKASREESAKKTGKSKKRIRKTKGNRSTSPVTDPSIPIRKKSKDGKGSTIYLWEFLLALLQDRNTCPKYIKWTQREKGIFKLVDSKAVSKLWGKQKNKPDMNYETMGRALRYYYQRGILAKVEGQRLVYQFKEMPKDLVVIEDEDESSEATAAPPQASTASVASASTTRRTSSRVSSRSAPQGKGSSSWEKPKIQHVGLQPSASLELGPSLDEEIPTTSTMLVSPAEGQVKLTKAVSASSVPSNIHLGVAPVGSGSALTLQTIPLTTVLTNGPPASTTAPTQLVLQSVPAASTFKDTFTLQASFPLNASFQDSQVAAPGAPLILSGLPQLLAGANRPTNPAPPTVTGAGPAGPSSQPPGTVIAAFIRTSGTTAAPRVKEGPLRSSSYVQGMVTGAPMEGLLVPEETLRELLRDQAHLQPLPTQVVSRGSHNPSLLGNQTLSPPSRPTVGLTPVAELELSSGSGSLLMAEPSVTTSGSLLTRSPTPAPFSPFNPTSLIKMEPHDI
Sequence of HSF1 (Q00613 whole entry): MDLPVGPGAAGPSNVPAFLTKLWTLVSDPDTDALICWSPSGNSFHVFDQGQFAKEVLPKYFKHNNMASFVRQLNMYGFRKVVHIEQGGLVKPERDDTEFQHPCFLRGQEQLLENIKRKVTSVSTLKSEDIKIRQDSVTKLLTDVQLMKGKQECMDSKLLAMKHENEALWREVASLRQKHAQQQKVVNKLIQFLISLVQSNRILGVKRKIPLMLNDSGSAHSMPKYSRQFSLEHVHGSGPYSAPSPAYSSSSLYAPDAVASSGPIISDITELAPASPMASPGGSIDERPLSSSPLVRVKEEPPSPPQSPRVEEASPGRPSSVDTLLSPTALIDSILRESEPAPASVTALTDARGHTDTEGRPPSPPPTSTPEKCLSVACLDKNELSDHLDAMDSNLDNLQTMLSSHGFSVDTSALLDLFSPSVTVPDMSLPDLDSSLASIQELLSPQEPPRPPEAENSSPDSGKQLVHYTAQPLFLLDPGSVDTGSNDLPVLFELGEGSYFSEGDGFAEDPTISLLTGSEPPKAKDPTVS
Sequence of CRX (O43186 whole entry): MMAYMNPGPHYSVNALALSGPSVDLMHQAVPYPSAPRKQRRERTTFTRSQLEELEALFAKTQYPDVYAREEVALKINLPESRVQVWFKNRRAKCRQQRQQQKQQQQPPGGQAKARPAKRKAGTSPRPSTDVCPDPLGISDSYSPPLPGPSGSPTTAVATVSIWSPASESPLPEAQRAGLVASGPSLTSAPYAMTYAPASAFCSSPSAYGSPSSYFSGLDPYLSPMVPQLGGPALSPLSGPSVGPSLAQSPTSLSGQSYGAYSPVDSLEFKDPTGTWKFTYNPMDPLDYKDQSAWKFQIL
Sequence of ETV1 (P50549 whole entry): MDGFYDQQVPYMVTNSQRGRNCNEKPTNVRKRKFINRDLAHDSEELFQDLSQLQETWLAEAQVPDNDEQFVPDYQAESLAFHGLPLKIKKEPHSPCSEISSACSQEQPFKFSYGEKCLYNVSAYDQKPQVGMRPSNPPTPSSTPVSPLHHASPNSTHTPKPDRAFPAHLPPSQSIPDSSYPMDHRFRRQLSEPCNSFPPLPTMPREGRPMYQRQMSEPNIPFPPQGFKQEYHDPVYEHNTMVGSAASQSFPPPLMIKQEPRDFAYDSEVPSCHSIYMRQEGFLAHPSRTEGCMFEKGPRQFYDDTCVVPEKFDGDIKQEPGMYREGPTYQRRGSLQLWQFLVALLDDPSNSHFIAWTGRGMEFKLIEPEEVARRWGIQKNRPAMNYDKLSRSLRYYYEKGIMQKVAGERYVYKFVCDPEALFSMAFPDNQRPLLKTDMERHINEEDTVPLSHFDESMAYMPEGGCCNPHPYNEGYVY
Sequence of ETV5 (P41161 whole entry): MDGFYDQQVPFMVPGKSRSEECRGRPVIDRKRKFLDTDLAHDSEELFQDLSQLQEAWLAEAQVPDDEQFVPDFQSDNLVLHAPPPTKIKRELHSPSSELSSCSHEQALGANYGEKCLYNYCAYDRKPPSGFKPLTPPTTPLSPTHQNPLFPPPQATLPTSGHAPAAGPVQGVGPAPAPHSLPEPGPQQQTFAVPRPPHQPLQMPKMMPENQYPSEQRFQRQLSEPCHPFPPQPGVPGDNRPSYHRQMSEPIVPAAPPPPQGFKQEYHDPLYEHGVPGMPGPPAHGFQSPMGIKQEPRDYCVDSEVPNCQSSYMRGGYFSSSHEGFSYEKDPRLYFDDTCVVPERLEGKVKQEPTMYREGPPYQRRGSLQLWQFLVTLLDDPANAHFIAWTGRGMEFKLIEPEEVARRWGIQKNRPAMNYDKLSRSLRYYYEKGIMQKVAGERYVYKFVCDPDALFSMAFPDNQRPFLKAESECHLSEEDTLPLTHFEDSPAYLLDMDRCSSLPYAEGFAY

Consider TCCGCT, for which the binding signal was 2.51 fold enrichment (6-mer frequency, TF over GST control) with FEV; 2.37 fold enrichment (6-mer frequency, TF over GST control) with ETV5; 1.51 fold enrichment (6-mer frequency, TF over GST control) with HSF1; 2.63 fold enrichment (6-mer frequency, TF over GST control) with SPIC; 2.13 fold enrichment (6-mer frequency, TF over GST control) in the test with ELF4; 2.01 fold enrichment (6-mer frequency, TF over GST control) in the test with ELK4. Also, the binding signal with ETV2 was 2.27 fold enrichment (6-mer frequency, TF over GST control); with ELF3, 2.15 fold enrichment (6-mer frequency, TF over GST control); with CRX, 1.84 fold enrichment (6-mer frequency, TF over GST control); with ETV1, 2.44 fold enrichment (6-mer frequency, TF over GST control); with ERF, 2.12 fold enrichment (6-mer frequency, TF over GST control); with ETV3L it was 2.23 fold enrichment (6-mer frequency, TF over GST control). Besides, the binding signal with ETS2 is 2.32 fold enrichment (6-mer frequency, TF over GST control); with SPDEF, 2.51 fold enrichment (6-mer frequency, TF over GST control); with ETV7, 2.07 fold enrichment (6-mer frequency, TF over GST control); in the test with ELF5, 2.58 fold enrichment (6-mer frequency, TF over GST control); in the test with ETV3, 2.44 fold enrichment (6-mer frequency, TF over GST control); with ETV6 it was 2.44 fold enrichment (6-mer frequency, TF over GST control).
